Source: PubChem BioAssay (National Center for Advancing Translational Sciences (NCATS))
A selection: hits, their analogues and other compounds. The true share with any hit is near 9.2%.
ELG1 DNA repair: blocks ELG1-dependent DNA repair in HEK293T cells; HEK293T ELG1-luciferase reporter, luminescence, 16 h; DNA damage induced by 5-fluorouridine; 2.3% of 330,000 active; Potency, µM (series often up to 46.1 µM), for inactives: top-dose activity change, negative = inhibition, hits mostly inhibitors; AID 504467; note: % is set by controls: 0 for no effect and ±100 for the full control effect; nearly all actives have a fitted effect of over 55% in size
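Luminescence from the luciferase reporter, measured 30 min after ONE-Glo reagent at room temperature, was the read-out. Beforehand, 2,000 cells per well were exposed for 16 hr at 37 °C to 5-fluorouridine together with compound or vehicle.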
NPC1 prom act: activators of NPC1 promoter | Potency, µM (doses to about 9.22 µM), for the others: at the top dose activation, actives largely listed as activators | Huh7 NPC1 promoter luciferase reporter, 24 h | 2.4% of 320,000 active; note: % of control where 0% means no effect; nearly all actives have a fitted effect of over 60% in size
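Stably transfected Huh7 (NPC1 promoter→luciferase), 1500 cells/well in Opti-MEM + 10% FBS, 2 h settle, then compound 24 h at 37 °C. Luminescence after 10 min with Amplite reagent.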
ELG1 genotoxic: genotoxicity induction in ELG1-luciferase HEK293T cells; HEK293T ELG1-luciferase reporter, luminescence, 16 h; Potency, µM (doses to about 46 µM), for inactives: at the top dose activity change, positive = activation, usual class: activators; 1.3% of 330,000 active; note: % of control where 0% means no effect; nearly all actives have a fitted effect of over 60% in size
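Luminescence read-out: rising ELG1-luciferase signal, reflecting elevated ELG1 protein under genetic stress, flags genotoxic compounds. Cells were treated for 16 hr at 37 °C before ONE-Glo detection.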
Rab9 prom act: activators of Rab9 promoter | Huh7 Rab9 promoter-luciferase reporter, luminescence, 24 h | Potency, µM (highest dose often 9.22 µM), for the others: top-dose activation, negative = inhibition, actives largely listed as activators | 2.8% of 320,000 active | AID 485297; note: % of control where 0% means no effect; nearly all actives have a fitted effect of over 60% in size
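Stable Rab9-luc Huh7, 1500 cells/well, 2 h settle; cmpd in DMSO, 24 h, 37 °C/5% CO2; luciferase reagent 10 min RT; luminescence.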
SMN2 splice up: increases expression of the SMN2 splice variant; HEK293 SMN2-luciferase splicing reporter, luminescence, 30-36 h; Potency, µM (series often up to 46.1 µM), without a hit: at the top dose activity change, positive = activation, usual class: activators; 2.8% of 210,000 active; AID 1458; note: % of control where 0% means no effect; nearly all actives have a fitted effect of over 55% in size
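HEK293 cells carry an SMN2 minigene-luciferase reporter in which exon 7 inclusion puts luciferase in frame. Cells were seeded at 2000 cells/well, attached for 10-12 hours, then exposed to compounds for 30-36 hours at 37C before ONE-Glo luminescence.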
FLuc counter: counter-screen for miR-21 project: firefly luciferase inhibitors or activators; P08659; purified FLuc, Km substrates, luminescence inhibition; Potency, µM (highest dose often 57.5 µM), for the others: top-dose activity change, negative = inhibition, most hits filed as inhibitors; 6.9% of 360,000 active;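 note: plate controls were vehicle for no effect and reference inhibitor for full effect; nearly all actives have a fitted effect of over 55% in size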
Target sequence (P08659 whole entry, looked up): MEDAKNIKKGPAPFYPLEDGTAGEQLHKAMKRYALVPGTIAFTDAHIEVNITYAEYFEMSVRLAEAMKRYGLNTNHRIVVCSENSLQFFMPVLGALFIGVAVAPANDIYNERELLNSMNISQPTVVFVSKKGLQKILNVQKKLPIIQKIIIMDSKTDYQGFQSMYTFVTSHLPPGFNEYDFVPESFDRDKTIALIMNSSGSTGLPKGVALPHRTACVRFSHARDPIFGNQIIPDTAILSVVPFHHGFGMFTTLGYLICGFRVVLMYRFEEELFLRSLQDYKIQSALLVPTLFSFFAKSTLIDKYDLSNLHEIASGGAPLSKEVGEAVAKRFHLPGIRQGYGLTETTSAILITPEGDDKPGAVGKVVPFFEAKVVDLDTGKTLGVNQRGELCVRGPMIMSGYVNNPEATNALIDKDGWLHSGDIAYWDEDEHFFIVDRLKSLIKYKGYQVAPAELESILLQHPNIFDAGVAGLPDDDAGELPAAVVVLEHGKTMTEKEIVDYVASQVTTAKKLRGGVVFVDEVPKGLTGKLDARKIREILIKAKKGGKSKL
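Purified P. pyralis luciferase (10nM final) with 10uM D-luciferin and 10uM ATP (Km levels) in 50mM Tris acetate pH 7.5, 10mM Mg acetate, 0.01% Tween-20, 0.05% BSA; qHTS 6-point titration, ~60 µM downward; luminescence read.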
* hit, by the source's call. Calls come from the whole dose curve; as a rule, active = well fitted curve in the direction sought with a large enough effect; inconclusive = small, poorly fitted or top-dose-only effect, or another doubt; inactive = no such curve, though single readings can be large; an effect the other way counts as inactive or inconclusive. Potency is the fitted concentration of half-maximal effect.

Results for COc1cccc2sc(Nc3nnc(-c4cccs4)o3)nc12 ?
ELG1 DNA repair: inconclusive; NPC1 prom act: 4µM*; ELG1 genotoxic: inconclusive; Rab9 prom act: 1µM*; SMN2 splice up: 14µM*; FLuc counter: 4.8µM*

How did O=C(CN1CCC(n2nnc3cc(F)ccc32)CC1)N1CCc2ccccc2C1 do in these assays?
ELG1 DNA repair: 21µM*; NPC1 prom act: 1%; ELG1 genotoxic: -5%; Rab9 prom act: -3%; SMN2 splice up: -15%; FLuc counter: 1%

What do the screens show for `Cc1ccc([N+](=O)[O-])cc1NC(=O)CCc1ccccc1`?
ELG1 DNA repair: 7%; NPC1 prom act: -6%; ELG1 genotoxic: 0%; Rab9 prom act: 0%; SMN2 splice up: -4%; FLuc counter: -3%

Results for Cc1csc2nc(COC(=O)c3ccc(NC(=O)c4ccccc4Br)cc3)cc(=O)n12 ?
FLuc counter: -9%

Results for Cc1ccc(NC(=O)CSc2nnc(CN3CCOCC3)n2C)cc1C ?
ELG1 DNA repair: 2%; NPC1 prom act: -1%; ELG1 genotoxic: -1%; Rab9 prom act: -4%; SMN2 splice up: -43%; FLuc counter: -3%

What do the screens show for `CC(C)(C)c1nnc(SCC(=O)Nc2ccc(N3CCCCC3)cc2)n1N`?
ELG1 DNA repair: inconclusive; NPC1 prom act: inconclusive; ELG1 genotoxic: 13%; Rab9 prom act: inconclusive; FLuc counter: inconclusive

What do the screens show for `CCOc1ccc(NC(=O)c2cnccn2)cc1`?
ELG1 DNA repair: inconclusive; NPC1 prom act: 2µM*; ELG1 genotoxic: inconclusive; Rab9 prom act: 1.3µM*; SMN2 splice up: 2.5µM*; FLuc counter: 5.4µM*

How did COCCCNC(=O)CN(c1cc(Cl)ccc1OC)S(C)(=O)=O do in these assays?
ELG1 DNA repair: 4%; NPC1 prom act: -9%; ELG1 genotoxic: 0%; Rab9 prom act: -6%; SMN2 splice up: -3%; FLuc counter: 0%

What do the screens show for `N/C(=N\OC(=O)CCCc1ccccc1)c1ccccc1`?
ELG1 DNA repair: 0%; NPC1 prom act: 9%; ELG1 genotoxic: inconclusive; Rab9 prom act: 17%; FLuc counter: 4.8µM*

How did Cc1c(C(=O)NC2=NCCS2)oc2ccccc12 do in these assays?
ELG1 DNA repair: inconclusive; NPC1 prom act: inconclusive; ELG1 genotoxic: inconclusive; Rab9 prom act: inconclusive; SMN2 splice up: 2.8µM*; FLuc counter: 3µM*

Results for Nc1ccc(S(=O)(=O)NNC(=O)C(=O)NNc2ccccc2)cc1 ?
ELG1 DNA repair: 17%; NPC1 prom act: 0%; ELG1 genotoxic: 11%; Rab9 prom act: -6%; SMN2 splice up: -40%; FLuc counter: 1%

Results for CC(=O)Cc1nsc(NC(=O)c2ccc(-c3ccc(Cl)c(C(F)(F)F)c3)o2)n1 ?
ELG1 DNA repair: -8%; NPC1 prom act: 6%; ELG1 genotoxic: -1%; Rab9 prom act: -1%; SMN2 splice up: -6%; FLuc counter: inconclusive

Results for O=c1c2ccccc2nnn1CSc1nnc2sc3ccccc3n12 ?
ELG1 DNA repair: inconclusive; NPC1 prom act: 0.4µM*; ELG1 genotoxic: inconclusive; Rab9 prom act: 0.32µM*; SMN2 splice up: 2.2µM*; FLuc counter: 1.9µM*

What do the screens show for `Cc1cc(C(=O)Nc2ccc(Cl)cc2)c(C)n1-c1ccccc1`?
ELG1 DNA repair: inconclusive; NPC1 prom act: -24%; ELG1 genotoxic: inconclusive; Rab9 prom act: -28%; FLuc counter: 0.048µM*

Results for Cc1ccc(C(=O)Nc2ccccc2NC(=O)c2ccc(C)o2)o1 ?
ELG1 DNA repair: -14%; NPC1 prom act: 2%; ELG1 genotoxic: 0%; Rab9 prom act: -6%; SMN2 splice up: -19%; FLuc counter: 4%

How did Cc1cccc(NC(=O)CSc2cc(C)c(C#N)c3nc4ccccc4n23)c1 do in these assays?
ELG1 DNA repair: inconclusive; NPC1 prom act: 2%; ELG1 genotoxic: 9%; Rab9 prom act: -1%; FLuc counter: -1%

Results for COc1ccc(CCn2c(N)c(C(=O)NCc3ccco3)c3nc4ccccc4nc32)cc1 ?
ELG1 DNA repair: 21µM*; NPC1 prom act: -10%; ELG1 genotoxic: -2%; Rab9 prom act: -6%; SMN2 splice up: -15%; FLuc counter: 2%

What do the screens show for `O=C(NN=C1CCCCCC1)c1cc2ccccc2cc1O`?
ELG1 DNA repair: 6%; NPC1 prom act: -4%; ELG1 genotoxic: 7%; Rab9 prom act: 7%; FLuc counter: 17µM*

Results for COCCNC(=O)c1cnc2sc(N3CCC(C)CC3)nn2c1=O ?
FLuc counter: -1%

How did CC1CCN(C(=O)c2c(NC(=O)c3ccccc3Cl)sc3c2CCC(C(C)(C)C)C3)CC1 (stereo not given) do in these assays?
SMN2 splice up: -3%; FLuc counter: -2%

How did COC(=O)C(C)N1C(=O)S/C(=C/c2cc(C)n(-c3ccccn3)c2C)C1=O (stereo not given) do in these assays?
ELG1 DNA repair: inconclusive; NPC1 prom act: 1.6µM*; ELG1 genotoxic: 2.6µM*; Rab9 prom act: 0.89µM*; SMN2 splice up: -42%; FLuc counter: 3µM*

What do the screens show for `CCCCNc1c(-c2cccc(-c3ccc(OC)cc3)c2)nc2cc(C)ccn12`?
ELG1 DNA repair: 23µM*; ELG1 genotoxic: -8%

Results for O=C(/C=C/C=C/c1ccccc1)c1ccco1 ?
ELG1 DNA repair: 0%; NPC1 prom act: inconclusive; ELG1 genotoxic: 15%; Rab9 prom act: 25%; FLuc counter: 3µM*

How did CCOC(=O)C(=CN=C(N)Nc1nc2ccccc2o1)C(=O)OCC do in these assays?
ELG1 DNA repair: inconclusive; NPC1 prom act: inconclusive; ELG1 genotoxic: inconclusive; Rab9 prom act: inconclusive; FLuc counter: -2%

What do the screens show for `C[C@@H]1CN([C@@H](C)CO)C(=O)c2cc(NS(=O)(=O)c3cccs3)ccc2O[C@H]1CN(C)Cc1ccc(C(F)(F)F)cc1`?
ELG1 DNA repair: 16µM*; ELG1 genotoxic: -3%

How did COc1ccc(S(=O)(=O)N2CCCCC2)cc1NC(=O)CCCOc1ccc(C)cc1 do in these assays?
ELG1 DNA repair: -7%; NPC1 prom act: 1%; ELG1 genotoxic: -2%; Rab9 prom act: 2%; FLuc counter: 2%

Results for CC(=O)Nc1ccc(NC(=O)Cn2cnc(S(=O)(=O)N3CCOCC3)c2)cc1 ?
ELG1 DNA repair: 9%; NPC1 prom act: 0%; ELG1 genotoxic: 0%; Rab9 prom act: 3%; FLuc counter: -2%

How did CC(c1nccs1)N(C)C(=O)CCc1nnc(-c2ccc(-c3ccccc3)cc2)o1 (stereo not given) do in these assays?
ELG1 DNA repair: -4%; NPC1 prom act: 14%; ELG1 genotoxic: -4%; Rab9 prom act: 18%; FLuc counter: 12µM*

What do the screens show for `CCOC(=O)Cc1nn(Cc2nc(-c3ccc(C)cc3)cs2)c(=O)c2ccccc12`?
ELG1 DNA repair: inconclusive; NPC1 prom act: 0%; ELG1 genotoxic: -6%; Rab9 prom act: -1%; FLuc counter: -1%

Results for CCOc1cc(/C=N\Nc2ncc(F)c(N3CCOCC3)n2)ccc1Oc1nc(Cl)ncc1F ?
ELG1 DNA repair: 23µM*; NPC1 prom act: -6%; ELG1 genotoxic: -10%; Rab9 prom act: -15%; FLuc counter: 21µM*
